16 sequences from the OligoGym collection can be followed below.
Further: reference of the scale not given here.

The first test concerns the target C8orf86. As to the kind of experiment: pooled miR-30 sensor sort-seq; sequence = guide strand. The note with it: shRNA.
For the sequence TTGCTTCTAATCAACTCCTCAG, the sensor-assay potency score (higher = more potent) was -0.327. On the same count and under the same terms, under TTGTCTCTCTGTTCGCTGCTCA stands 0.291. Consider TTTGTCTCTCTGTTCGCTGCTC, for which the sensor-assay potency score (higher = more potent) is -0.0258. Regarding TTCTAATCAACTCCTCAGCTGG, the sensor-assay potency score (higher = more potent) was -0.81.

Another test deals with C9orf100. The test is described as above. Conditions: shRNA.
TTCTTGGTAGCGCCGCTCGGTC: the sensor-assay potency score (higher = more potent) was -1.6. TTGGTTATAGAGCTCCAAGTGG: the sensor-assay potency score (higher = more potent) is -0.209. TTATAGAGCTCCAAGTGGCGGC: the sensor-assay potency score (higher = more potent) was -0.479. Consider ATCTGGAGTAGCTTGGTCCAGG, for which the sensor-assay potency score (higher = more potent) was -1.26. In the case of TATTTTTCTTTAGCTGCTCCTG, the sensor-assay potency score (higher = more potent) is -0.997. TTGATGGTCAGGGCTGTTGGGA: the sensor-assay potency score (higher = more potent) is -1.1. TGAAGCCGTACAAACCTCCGGA returned a sensor-assay potency score (higher = more potent) of 0.131. Consider TCAGACTGTGGTACCAGCGTGA, for which the sensor-assay potency score (higher = more potent) stood at 0.191. In the case of AAATTGGTTATAGAGCTCCAAG, the sensor-assay potency score (higher = more potent) was -1.5. On to TCGGTCTCTAGCAGCTCCCGGG, for which the sensor-assay potency score (higher = more potent) was -1.38. With TTTCTTTAGCTGCTCCTGCAGG, the sensor-assay potency score (higher = more potent) is -0.717. As for TAAGCAGTAGCTTCTCATGAGG, the sensor-assay potency score (higher = more potent) was -1.31.
